Source: PubChem BioAssay (Tox21)
“And” between values parts separate entries of the source, which are not always exact repeats. Equal values may be shown once. Inconclusive results are not listed. A call without a number means that no potency is given here. The source holds several records for some structures; these can differ, active in one and inactive in another. The source made the active and inactive calls. Unless noted, the call rests on the fitted dose curve; in most records, active means well fitted curve in the direction sought with a large enough effect in the repeat runs; inconclusive means weak or mixed curves; inactive means no such curve, though single readings can be large; an effect the other way counts as inactive or inconclusive.

Key:
[1] = Caspase-3/7 induction in HepG2 cells by small molecules, qHTS assay (AID 1346978); further: nearly all actives have a fitted effect of over 15% in size
How it was run: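 Caspase-3/7 induction was measured by Caspase-Glo 3/7 luminescence (30 min, room temperature) after a 17 hr compound exposure of wild-type HepG2 cells seeded at 2,000 per well and pre-incubated 5 hr.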

[2] = Caspase-3/7 induction in CHO-K1 cells by small molecules, qHTS cell viability counter screen (AID 1346979); further: nearly all actives have a fitted effect of over 35% in size; further: potency means the concentration at half of the fitted maximal effect
How it was run: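 To flag cytotoxic compounds, treated CHO-K1 wild-type cells were given CellTiter-Fluor at 16hr and read fluorescently after 1hr at 37C; the caspase-3/7 luminescence was measured in these same wells.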

[3] = Caspase-3/7 induction in CHO-K1 cells by small molecules, qHTS assay (AID 1346980); further: nearly all actives have a fitted effect of over 15% in size
How it was run: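 Luminescent Caspase-Glo 3/7 read (30min, room temperature) quantified apoptosis induction. Cells were wild-type CHO-K1, treated with compound for 17hr at 37 C and 5% CO2.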

[4] = Caspase-3/7 induction in HepG2 cells by small molecules, qHTS cell viability counter screen (AID 1346981); further: series mostly up to about 92 µM; nearly all actives have a fitted effect of over 30% in size
How it was run: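 HepG2, WT, 2,000 cells/well; 5 hr pre-incubation 37 C/5% CO2; compound pin-transferred from DMSO; 16 hr exposure; CellTiter-Fluor, 1 hr; fluorescence read.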

[5] = target: Acetylcholinesterase (Homo sapiens) (UniProt P22303); experiment: Acetylcholinesterase (AChE) small molecule antagonists: colormetric cell-based qHTS assay (AID 1347395; calls by dose curve; further: nearly all actives have a fitted effect of over 30% in size; further: potency means the concentration at half of the fitted maximal effect)
Acetylcholinesterase (Homo sapiens), sequence (P22303 whole entry, looked up): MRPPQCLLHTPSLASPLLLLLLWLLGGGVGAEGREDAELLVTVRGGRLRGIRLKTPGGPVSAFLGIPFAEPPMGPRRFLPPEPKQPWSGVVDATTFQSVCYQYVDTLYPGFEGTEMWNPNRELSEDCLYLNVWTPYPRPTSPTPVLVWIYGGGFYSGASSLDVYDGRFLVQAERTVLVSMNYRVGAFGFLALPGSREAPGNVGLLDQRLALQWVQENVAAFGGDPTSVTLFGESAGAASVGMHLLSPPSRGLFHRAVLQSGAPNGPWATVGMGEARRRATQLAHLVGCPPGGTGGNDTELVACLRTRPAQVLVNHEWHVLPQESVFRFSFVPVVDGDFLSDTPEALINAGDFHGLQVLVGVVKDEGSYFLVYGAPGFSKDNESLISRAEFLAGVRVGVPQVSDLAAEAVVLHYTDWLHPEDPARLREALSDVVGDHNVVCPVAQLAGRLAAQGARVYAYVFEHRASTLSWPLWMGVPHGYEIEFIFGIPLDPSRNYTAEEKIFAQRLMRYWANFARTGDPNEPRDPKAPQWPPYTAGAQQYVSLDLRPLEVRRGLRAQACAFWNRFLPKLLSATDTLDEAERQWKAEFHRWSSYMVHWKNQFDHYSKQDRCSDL
How it was run: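 Neuroblastoma line SH-SY5Y supplied the enzyme; cells were preincubated with compound for 30 min at 37 C and 5% CO2. Acetylthiocholine with DTNB was then added for 90 min at 37 C, and thiocholine was measured by colour.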

[6] = target: Acetylcholinesterase (Homo sapiens) (UniProt P22303); experiment: Acetylcholinesterase (AChE) small molecule antagonists: enzyme-based qHTS assay (AID 1347397; calls by dose curve; further: nearly all actives have a fitted effect of over 55% in size; further: potency means the concentration at half of the fitted maximal effect); settings: Potency: AChE enzyme activity inhibition
How it was run: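 rhAChE 50 mU/mL (dispensed) + cpd or DMSO, 30 min RT; add DTNB/acetylthiocholine cocktail, 10 min RT; colorimetric thiocholine readout. qHTS, 1536-well format.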

[7] = target: Acetylcholinesterase (Homo sapiens) (UniProt P22303); experiment: Acetylcholinesterase (AChE) small molecule antagonists: fluorescence cell-based qHTS assay (AID 1347398; calls by dose curve; further: nearly all actives have a fitted effect of over 50% in size; further: potency means the concentration at half of the fitted maximal effect); settings: Potency: AChE activity
How it was run: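 Read-out is Thiolite Green fluorescence at Ex/Em = 490/520 nm, formed by reaction with thiocholine released when cellular AChE in SH-SY5Y cells hydrolyzes acetylthiocholine. Compounds were preincubated 30 min at 37 C before substrate.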

[8] = target: Acetylcholinesterase (Homo sapiens) (UniProt P22303); experiment: Acetylcholinesterase (AChE) small molecule antagonists: enzyme-based qHTS assay with human liver microsomes (AID 1347399; calls by dose curve; further: nearly all actives have a fitted effect of over 60% in size; further: potency means the concentration at half of the fitted maximal effect); settings: Potency: qHTS inhibition
How it was run: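 Recombinant human AChE (50 mU/mL in the enzyme mix) and human liver microsomes (0.25 mg/mL final) were preincubated with compound and NADPH (0.25 mg/mL final) for 30 min at 37 C. Acetylthiocholine/DTNB was then added; thiocholine was read colorimetrically after 10 min at room temperature.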

[9] = target: Cytochrome P450 2D6 (Homo sapiens) (UniProt P10635); experiment: Cytochrome P450 Family 2 Subfamily D Member 6 (CYP2D6) small molecule antagonists: luciferase reporter qHTS assay (AID 1671196); further: nearly all actives have a fitted effect of over 50% in size; further: potency means the concentration at half of the fitted maximal effect
Cytochrome P450 2D6 (Homo sapiens), sequence (P10635 whole entry, looked up): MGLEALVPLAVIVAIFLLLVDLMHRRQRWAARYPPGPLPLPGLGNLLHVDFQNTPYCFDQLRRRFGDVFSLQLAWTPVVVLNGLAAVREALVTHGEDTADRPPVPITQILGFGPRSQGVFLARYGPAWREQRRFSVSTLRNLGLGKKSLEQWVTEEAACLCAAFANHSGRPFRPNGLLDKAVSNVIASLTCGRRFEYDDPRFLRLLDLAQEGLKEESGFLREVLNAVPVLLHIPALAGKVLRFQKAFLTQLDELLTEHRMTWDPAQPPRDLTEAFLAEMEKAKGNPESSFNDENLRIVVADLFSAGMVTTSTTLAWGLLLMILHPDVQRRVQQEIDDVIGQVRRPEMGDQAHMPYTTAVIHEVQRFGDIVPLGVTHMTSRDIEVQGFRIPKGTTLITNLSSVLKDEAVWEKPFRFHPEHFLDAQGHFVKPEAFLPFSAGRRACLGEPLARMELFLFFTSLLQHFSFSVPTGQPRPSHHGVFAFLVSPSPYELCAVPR
How it was run: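 Read-out is luminescence from luciferin formed by CYP2D6 turnover of a proluciferin substrate, recorded as relative luminescence units. Reactions ran 1 h at room temperature after NADPH regeneration solution was added.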

[10] = target: Cytochrome P450 2C19 (Homo sapiens) (UniProt P33261); experiment: Cytochrome P450 Family 2 Subfamily C Member 19 (CYP2C19) small molecule antagonists: luciferase reporter qHTS assay (AID 1671197); further: nearly all actives have a fitted effect of over 65% in size; further: potency means the concentration at half of the fitted maximal effect
Cytochrome P450 2C19 (Homo sapiens), sequence (P33261 whole entry, looked up): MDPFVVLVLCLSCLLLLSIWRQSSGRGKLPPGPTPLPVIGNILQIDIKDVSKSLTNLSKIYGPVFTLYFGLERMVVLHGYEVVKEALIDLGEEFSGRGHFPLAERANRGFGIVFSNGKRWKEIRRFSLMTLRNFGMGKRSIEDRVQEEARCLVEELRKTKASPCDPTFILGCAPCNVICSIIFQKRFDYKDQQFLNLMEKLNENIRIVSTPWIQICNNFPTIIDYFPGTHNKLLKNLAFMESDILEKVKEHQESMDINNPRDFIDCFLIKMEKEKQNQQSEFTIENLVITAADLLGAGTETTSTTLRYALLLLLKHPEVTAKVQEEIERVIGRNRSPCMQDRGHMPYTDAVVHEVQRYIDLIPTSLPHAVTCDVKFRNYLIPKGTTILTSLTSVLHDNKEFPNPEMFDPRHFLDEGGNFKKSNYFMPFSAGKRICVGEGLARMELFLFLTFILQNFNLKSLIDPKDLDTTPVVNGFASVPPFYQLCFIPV
How it was run: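 Compounds were tested on CYP2C19 activity via proluciferin conversion to luciferin. The 37C, 1 h reaction followed NADPH addition; detection reagent stopped it.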

[11] = target: Cytochrome P450 2C9 (Homo sapiens) (UniProt P11712); experiment: Cytochrome P450 Family 2 Subfamily C Member 9 (CYP2C9) small molecule antagonists: luciferase reporter qHTS assay (AID 1671198); further: nearly all actives have a fitted effect of over 50% in size; further: potency means the concentration at half of the fitted maximal effect
Cytochrome P450 2C9 (Homo sapiens), sequence (P11712 whole entry, looked up): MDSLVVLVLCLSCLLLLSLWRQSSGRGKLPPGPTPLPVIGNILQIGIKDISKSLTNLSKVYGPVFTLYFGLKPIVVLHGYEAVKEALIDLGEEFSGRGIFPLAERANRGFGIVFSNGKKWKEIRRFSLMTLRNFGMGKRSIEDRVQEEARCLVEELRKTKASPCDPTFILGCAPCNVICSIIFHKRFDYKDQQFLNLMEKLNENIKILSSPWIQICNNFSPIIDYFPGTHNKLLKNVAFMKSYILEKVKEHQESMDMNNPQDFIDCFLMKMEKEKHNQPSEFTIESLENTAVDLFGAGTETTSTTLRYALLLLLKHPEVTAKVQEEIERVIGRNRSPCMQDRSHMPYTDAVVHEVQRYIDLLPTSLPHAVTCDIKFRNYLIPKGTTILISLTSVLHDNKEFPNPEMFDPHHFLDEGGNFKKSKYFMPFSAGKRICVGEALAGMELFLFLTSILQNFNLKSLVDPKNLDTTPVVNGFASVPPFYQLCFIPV
How it was run: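 Enzyme-substrate mix preincubated with compound 10 min at room temperature; reaction started with NADPH regeneration solution, 1 h 37C. Luminescent luciferin product read after 20 min detection reagent.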

[12] = target: Cytochrome P450 1A2 (Homo sapiens) (UniProt P05177); experiment: Cytochrome P450 Family 1 Subfamily A Member 2 (CYP1A2) small molecule antagonists: luciferase reporter qHTS assay (AID 1671199); further: nearly all actives have a fitted effect of over 50% in size; further: potency means the concentration at half of the fitted maximal effect
Cytochrome P450 1A2 (Homo sapiens), sequence (P05177 whole entry, looked up): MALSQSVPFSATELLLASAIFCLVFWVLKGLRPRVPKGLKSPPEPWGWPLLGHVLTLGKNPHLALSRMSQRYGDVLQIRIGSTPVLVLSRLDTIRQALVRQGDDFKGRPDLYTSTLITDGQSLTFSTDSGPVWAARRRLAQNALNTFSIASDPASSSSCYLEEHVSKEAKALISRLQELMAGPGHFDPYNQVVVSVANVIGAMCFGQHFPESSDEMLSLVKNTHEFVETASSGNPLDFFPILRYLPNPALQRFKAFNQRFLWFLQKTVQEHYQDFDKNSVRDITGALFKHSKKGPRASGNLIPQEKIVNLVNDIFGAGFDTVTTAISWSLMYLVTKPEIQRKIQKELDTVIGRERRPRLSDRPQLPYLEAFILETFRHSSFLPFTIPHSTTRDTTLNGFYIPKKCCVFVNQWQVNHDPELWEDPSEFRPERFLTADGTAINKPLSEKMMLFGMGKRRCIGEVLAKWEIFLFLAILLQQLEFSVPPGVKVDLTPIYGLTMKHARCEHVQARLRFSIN
How it was run: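 P450-Glo CYP1A2, 1536-well qHTS: enzyme/proluciferin substrate + cpd (DMSO), 10 min RT; NADPH regen, 1 h RT; detection reagent, 20 min; luminescence, RLU.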

[13] = target: Voltage-gated inwardly rectifying potassium channel KCNH2 (Homo sapiens) (UniProt Q12809); experiment: Human Ether-a-go-go-Related Gene (hERG) channel small molecule antagonists: fluorescence cell-based qHTS assay (AID 1671200); further: nearly all actives have a fitted effect of over 50% in size; further: potency means the concentration at half of the fitted maximal effect
Voltage-gated inwardly rectifying potassium channel KCNH2 (Homo sapiens), sequence (Q12809 whole entry, looked up): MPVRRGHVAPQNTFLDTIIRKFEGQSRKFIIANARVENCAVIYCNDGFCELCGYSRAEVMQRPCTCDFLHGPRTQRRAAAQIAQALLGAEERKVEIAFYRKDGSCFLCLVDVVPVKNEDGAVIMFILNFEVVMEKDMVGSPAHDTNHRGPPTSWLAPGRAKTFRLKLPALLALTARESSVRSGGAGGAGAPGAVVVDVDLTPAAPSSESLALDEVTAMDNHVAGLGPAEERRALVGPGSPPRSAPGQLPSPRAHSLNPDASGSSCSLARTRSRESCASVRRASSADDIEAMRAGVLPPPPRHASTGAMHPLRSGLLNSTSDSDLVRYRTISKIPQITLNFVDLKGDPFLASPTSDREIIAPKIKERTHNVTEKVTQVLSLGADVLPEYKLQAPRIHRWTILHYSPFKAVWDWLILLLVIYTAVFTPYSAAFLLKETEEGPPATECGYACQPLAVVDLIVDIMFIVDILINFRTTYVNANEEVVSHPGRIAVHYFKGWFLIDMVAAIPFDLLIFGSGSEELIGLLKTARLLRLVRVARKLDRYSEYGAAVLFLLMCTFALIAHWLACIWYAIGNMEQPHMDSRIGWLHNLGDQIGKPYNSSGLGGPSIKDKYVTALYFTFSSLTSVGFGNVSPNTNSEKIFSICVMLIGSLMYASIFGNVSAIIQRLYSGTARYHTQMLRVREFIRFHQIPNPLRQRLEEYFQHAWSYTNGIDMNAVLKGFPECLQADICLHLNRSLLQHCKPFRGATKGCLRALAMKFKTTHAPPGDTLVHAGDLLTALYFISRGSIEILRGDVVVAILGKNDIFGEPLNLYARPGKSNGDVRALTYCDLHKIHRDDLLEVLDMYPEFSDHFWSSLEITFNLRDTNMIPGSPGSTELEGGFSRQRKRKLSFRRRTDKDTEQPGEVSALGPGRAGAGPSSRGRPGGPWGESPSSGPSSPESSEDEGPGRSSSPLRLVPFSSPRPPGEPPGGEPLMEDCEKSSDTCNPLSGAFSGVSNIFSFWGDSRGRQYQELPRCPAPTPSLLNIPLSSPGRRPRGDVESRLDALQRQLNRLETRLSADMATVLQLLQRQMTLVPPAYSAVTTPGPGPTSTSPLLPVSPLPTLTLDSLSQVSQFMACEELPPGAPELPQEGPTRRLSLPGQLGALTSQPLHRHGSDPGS
How it was run: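 Measured: Tl+ flux via fluorescence (480/540 nm) in hERG-expressing U2OS cells after 1 h dye loading at room temperature.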

[14] = target: Cytochrome P450 3A4 (Homo sapiens) (UniProt P08684); experiment: Cytochrome P450 Family 3 Subfamily A Member 4 (CYP3A4) small molecule antagonists: luciferase reporter qHTS assay (AID 1671201); further: nearly all actives have a fitted effect of over 50% in size; further: potency means the concentration at half of the fitted maximal effect
Cytochrome P450 3A4 (Homo sapiens), sequence (P08684 whole entry, looked up): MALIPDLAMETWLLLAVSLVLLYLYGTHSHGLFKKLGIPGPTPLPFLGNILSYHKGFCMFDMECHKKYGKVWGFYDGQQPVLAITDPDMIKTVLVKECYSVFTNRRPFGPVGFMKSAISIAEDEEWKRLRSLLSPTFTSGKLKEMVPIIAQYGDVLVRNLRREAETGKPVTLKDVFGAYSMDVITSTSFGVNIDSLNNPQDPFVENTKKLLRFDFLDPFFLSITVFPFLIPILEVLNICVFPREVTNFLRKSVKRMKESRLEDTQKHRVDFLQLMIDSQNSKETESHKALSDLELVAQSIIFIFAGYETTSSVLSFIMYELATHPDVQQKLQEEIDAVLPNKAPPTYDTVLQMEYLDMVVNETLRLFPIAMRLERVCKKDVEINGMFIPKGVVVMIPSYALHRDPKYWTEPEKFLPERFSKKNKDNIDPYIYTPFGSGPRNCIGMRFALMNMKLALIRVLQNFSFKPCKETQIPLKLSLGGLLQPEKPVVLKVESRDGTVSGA
How it was run: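 Setup: enzyme-substrate mix, compound pin transfer, 10 min RT. Reaction: NADPH regeneration solution, 1 h RT. Readout: detection reagent stops turnover, luminescence measured after 20 min, expressed in relative luminescence units.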

[15] = target: Nuclear receptor subfamily 1 group I member 2 (Homo sapiens) (UniProt O75469); experiment: Human pregnane X receptor (PXR) small molecule agonists, qHTS assay (AID 1346982); further: potency means the concentration at half of the fitted maximal effect; nearly all actives have a fitted effect of over 35% in size
Nuclear receptor subfamily 1 group I member 2 (Homo sapiens), sequence (O75469 whole entry, looked up): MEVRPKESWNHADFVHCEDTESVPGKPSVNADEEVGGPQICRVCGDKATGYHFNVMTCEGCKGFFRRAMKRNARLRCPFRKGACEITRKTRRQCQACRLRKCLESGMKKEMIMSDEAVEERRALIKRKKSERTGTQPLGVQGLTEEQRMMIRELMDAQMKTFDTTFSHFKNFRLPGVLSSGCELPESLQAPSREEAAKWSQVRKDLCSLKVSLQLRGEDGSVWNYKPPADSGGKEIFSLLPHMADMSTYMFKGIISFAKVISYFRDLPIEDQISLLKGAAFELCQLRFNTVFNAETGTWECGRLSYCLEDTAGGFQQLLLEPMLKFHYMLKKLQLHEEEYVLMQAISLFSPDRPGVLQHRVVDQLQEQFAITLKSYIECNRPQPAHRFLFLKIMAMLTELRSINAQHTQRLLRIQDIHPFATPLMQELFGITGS
How it was run: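 Luciferase signal from ONE-Glo (30 min, room temperature) measured activation of hPXR-driven CYP3A4 reporter expression in PXR-Luc HepG2 cells treated with compounds for 24 hr at 37 C.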

[16] = target: Nuclear receptor subfamily 1 group I member 2 (Rattus norvegicus) (UniProt Q9R1A7); experiment: Rat pregnane X receptor (rPXR) activation by small molecules, qHTS assay (AID 1346983); settings: rPXR luciferase reporter cells, One-Glo luminescence, 24 h; stronger effect = higher value; further: nearly all actives have a fitted effect of over 20% in size
How it was run: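 Luminescent readout (One-Glo luciferase, 30 min room temperature) followed 24 hr compound treatment at 37 C of rPXR cells plated 2,000 per well and preincubated 5hr; qHTS format with compounds delivered in DMSO.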

[17] = target: Nuclear receptor subfamily 1 group I member 2 (Homo sapiens) (UniProt O75469); experiment: Human pregnane X receptor (PXR) activation by small molecules, qHTS assay (AID 1346985); further: nearly all actives have a fitted effect of over 40% in size
How it was run: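 DPX-2 cells (HepG2 co-transfected with a PXR response element and a CYP3A4-promoter luciferase construct) were seeded at 2,000 per well, rested 5 hr at 37C, then exposed to DMSO-dissolved compounds for 24 hr. Activation was read as luciferase luminescence.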

Row | Compound | Potency [1] | Potency [2] | Potency [3] | Potency [4] | Potency [5] | Potency [6] | Potency [7] | Potency [8] | Potency [9] | Potency [10] | Potency [11] | Potency [12] | Potency [13] | Potency [14] | Potency [15] | max activation [16] | outcome [17]
1 | N#CC(Br)Br | inactive | inactive | inactive | inactive | inactive | inactive | inactive | inactive | 31.5 µM (active) and inactive | inactive | inactive | inactive | inactive | inactive | – | – | –
2 | O=S(=O)(Oc1ccc(Cl)cc1)c1ccc(Cl)cc1 | inactive | inactive | inactive | inactive | inactive | inactive | inactive | – | 16.1 µM (active) and 28.3 µM (active) | 114 nM (active) and 126 nM (active) | 32.1 µM (active) and 25.2 µM (active) | 2.87 µM (active) and 4.48 µM (active) | 24.5 µM (active) | inactive | – | – | –
3 | O=[N+]([O-])c1c(Cl)c(Cl)c(Cl)c(Cl)c1Cl | inactive | inactive | inactive | inactive | 39.8 µM (active) and 31.7 µM (active) | inactive | – | inactive | 31.6 µM (active) and inactive | inactive | inactive | 8.9 µM (active) and 1.59 µM (active) | inactive | inactive | – | – | –
4 | c1nc[nH]n1 | inactive | inactive | inactive | inactive | inactive | inactive | inactive | inactive | inactive | inactive | inactive | 62 µM (active) and 71 µM (active) | inactive | inactive | – | – | –
5 | CC(C)c1ccc(CO)cc1 | inactive | inactive | inactive | inactive | inactive | inactive | inactive | inactive | inactive | – | 39.9 µM (active) | – | inactive | inactive | – | – | –
6 | CCCCC(CC)COC(=O)Cl (centres undefined) | inactive | inactive | inactive | inactive | inactive | inactive | inactive | – | inactive | inactive | inactive | inactive | inactive | inactive | – | – | –
7 | NNC(N)=S | inactive | 25.3 µM (active) and 48.6 µM (active) | – | inactive | inactive | inactive | inactive | inactive | inactive | 73.8 µM (active) | – | 20.8 µM (active) and 31.7 µM (active) | inactive | inactive | 56.6 µM (active) and 21.7 µM (active) | – | –
8 | CCOP(=S)(OCC)O/N=C(\C#N)c1ccccc1 | inactive | inactive | – | inactive | 63.3 µM (active) and 17.4 µM (active) | 56.4 µM (active) | 39.9 µM (active) | 1.78 µM (active) and 1.55 µM (active) | 35.6 µM (active) | 224 nM (active) and 347 nM (active) | 2 µM (active) and 2.19 µM (active) | 1.42 µM (active) and 1.23 µM (active) | inactive | – | 30.6 µM (active) | – | –
9 | CC(C)(c1cc(Cl)c(O)c(Cl)c1)c1cc(Cl)c(O)c(Cl)c1 | inactive | – | inactive | inactive | inactive | – | – | inactive | inactive | 35.6 µM (active) and 28.3 µM (active) | 35.6 µM (active) and 31.7 µM (active) | inactive | inactive | 63.3 µM (active) | 54.5 µM (active) and 43.3 µM (active) | – | –
10 | O=C(Nc1ccc(Br)cc1)c1cc(Br)cc(Br)c1O | inactive | 17.2 µM (active) and 15.4 µM (active) | – | – | inactive | inactive | – | inactive | 79.6 µM (active) and inactive | inactive | 35.5 µM (active) and 17.8 µM (active) and 15.5 µM (active) | 2.82 µM (active) and 35.6 µM (active) and 17.4 µM (active) | inactive | – | 13.6 µM (active) and 13.7 µM (active) and 21.1 µM (active) | -12.3% (inactive) | inactive
11 | C=CCN(CC=C)C(=O)C(Cl)Cl | inactive | inactive | – | inactive | inactive | inactive | inactive | inactive | inactive | inactive | inactive | inactive | inactive | inactive | – | – | –
12 | ClC1C(Cl)C(Cl)C(Cl)C(Cl)C1Cl (centres undefined) | inactive | inactive | – | inactive | – | – | – | – | inactive and 39.9 µM (active) and 71 µM (active) | – | 32.4 µM (active) and 35.6 µM (active) and 31.7 µM (active) | – | 39.7 µM (active) and inactive and 43.6 µM (active) | – | – | – | –
